HTT cytoprotect: qHTS Multiplex Assay to Identify Dual Action Probes in a Cell Model of Huntington: Cytoprotection (ATP). PC12 HTT-Q103 induced, cytoprotection, ATP luminescence, 40 h. Potency, µM (series often up to 56.4 µM), inactives show cytoprotection (ATP increase), hits mostly activators. 230,000 tested, 0.14% active. AID 1471, 2008; further: potency means the concentration at half of the fitted maximal effect; % of control where 0% means no effect; nearly all actives have a fitted effect of over 45% in size
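Rat PC12, Q103 Htt exon1-GFP fusion, ecdysone promoter; tebufenozide inducer 100 nM final; compound titration; qHTS, 1500 cells/well; ATPlite luminescent read.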
PNC inhibitor: High Content Assay for Compounds that inhibit the Assembly of the Perinucleolar Compartment. PC3M PTB-GFP, PNC prevalence imaging, 16 h; active compounds read low. activity change (PNC), negative = inhibition, % at 10 µM. 140,000 tested, 3.1% active;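 active means readout at or below -70, meaning at least 70% loss of cells showing the perinucleolar compartment, a nuclear body marking cancer cells; inconclusive means readout between -30 and a set limit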;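 further: plate controls were DMSO wells for no effect and camptothecin positive control wells for full effect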
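PC3M cells stably expressing PTB-GFP, 750–1000 cells/well, treated 16 h at 37 °C with compound (23 nl of library stock), in duplicate. After paraformaldehyde fixation and Hoechst stain, imaged at 20x; PNC prevalence scored by image analysis.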
HTT aggregate: qHTS Multiplex Assay to Identify Dual Action Probes in a Cell Model of Huntington: Aggregate Formation (GFP) | AID 1688, 2009 | Potency, µM (highest dose often 46.1 µM), for the others: at the highest dose activity change, negative = inhibition, hits mostly inhibitors | PC12 HttQ103-GFP aggregates, Acumen cytometry, 40 h | 220,000 tested, 1.1% active; further: potency means the concentration at half of the fitted maximal effect; on the % scale 0 is the no-effect control and ±100 the full control effect; nearly all actives have a fitted effect of over 60% in size
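PC12 cells with ecdysone-inducible HTT exon1 Q103-GFP, induced by 100 nM tebufenozide, given compounds in a concentration series. GFP aggregates (1–25 um, 6 SD above background) counted in lysates by laser-scanning cytometry, 488 nm excitation.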
* hit, by the source's call; ? = inconclusive; nt = no result given; [ ] = remark or other dose. The full list was thinned out, with hits kept by preference. Unless noted, the call rests on the fitted dose curve; in most records, active means well fitted curve in the direction sought with a large enough effect; inconclusive means small, poorly fitted or top-dose-only effect, or another doubt; inactive means no such curve, though single readings can be large; an effect the other way counts as inactive or inconclusive.

SMILES | HTT cytoprotect | PNC inhibitor | HTT aggregate
COCCCNC(=O)c1ccccc1SC | -24% | -107* | -10%
CCOC(=O)N1CCN(C(=O)c2cc3c(=O)[nH]c4ccccc4c3s2)CC1 | -3%[10 µM] | -119* | 14%
C=C(C)COc1ccc(-c2n[nH]c(C)c2-c2ccc(Br)cc2)c(O)c1 | -16% | ? | 7.9µM*
Cc1ccc(C)c(Cc2c(C)nc3c(C(=O)NCc4ccc5c(c4)OCO5)cnn3c2C)c1 | 10%[10 µM] | -92* | -1%[9.22 µM]
C/C(=N/Nc1ccc2ccccc2n1)c1ccccc1O | -72%[10 µM] | nt | nt
CC(=O)N1CCC2(CC1)CCN(c1ccccn1)CC2 | -6% | nt | nt
COC(=O)[C@@]1(Cc2ccc(OC)cc2)[C@@H]2C(=CC(=O)[C@H]2CC(=O)C(=O)N(C)C)CN1C(=O)c1ccccc1 | ? | -10 | ?
NC(=O)CC[C@H](NC(=O)OCc1ccccc1)C(=O)OCc1ccc(Cl)cc1 | nt | -93* | -4%
O=c1c2c(ncn1CCO)nc1n2CCC1 | -12%[10 µM] | 12 | 5%
COC(=O)CCC(=O)Nc1sc(C)c(C)c1C(N)=O | 11% | 14 | -1%
CN1C(CC(=O)c2ccccc2)CCCC1CC(O)c1ccccc1 (configuration not stated) | -59% | -110* | 1%
Cn1c(=O)[nH]c(=O)c2c1nc(N1CCCCC1)n2C/C=N/Nc1ccc(C(=O)O)cc1 | 11%[10 µM] | nt | 3%[9.22 µM]
Cc1cc(=O)oc2cc(NC(=O)c3cc4ccccc4o3)ccc12 | -20% | 30 | 4%
Cc1nc(NC(=S)Nc2ccccc2)sc1C | -48% | nt | 6%
C/C(Cn1nnc([N+](=O)[O-])n1)=N\NC(=O)c1ccccc1Cl | -26% | -26 | 3%
CN(N)c1nc(-c2ccccc2)nnc1C(F)(F)F | -3% | -4 | -10%
O=C1/C(=C\Nc2ccc(OC(F)(F)F)cc2)CCN1c1ncccn1 | 8% | ? | 5%
CN(C)C(=O)c1ccc(-c2ccc3ncnc(Nc4ccccc4)c3c2)cc1 | -103% | nt | nt
CC(=O)NC1CC2CCCC(C1)N2S(=O)(=O)c1cccc(F)c1 (configuration not stated) | -19% | -26 | -11%
Cc1ccc(NC2=CC(=O)C(=O)c3ccccc32)cc1 | -74%[10 µM] | 11 | 10µM*
CN(C)CCCN1C(=O)C(=O)/C(=C(/O)c2ccc3c(c2)OCO3)C1c1ccco1 (configuration not stated) | -8% | nt | nt
Oc1ccc(Br)cc1-c1nc2cnccn2c1NC1CCCCC1 | -41% | -25 | ?
CC(=O)c1c(C)nc2cc(Cl)ccc2c1N | -9%[0.074 µM] | -95* | -2%
O=C(Nc1ccc(S(=O)(=O)Nc2ncccn2)cc1)c1ccc(F)c(S(=O)(=O)N2CCOCC2)c1 | 11%[10 µM] | nt | 19%[9.22 µM]
CCCCOc1ncnc2c1[nH]c1ccc(F)cc12 | -64%[0.074 µM] | -26 | 3.2µM*
SMILES | HTT cytoprotect | PNC inhibitor | HTT aggregate
O=C1CC(Nc2ccc(N3CCOCC3)cc2)C(=O)N1Cc1ccccc1 (configuration not stated) | 23%[10 µM] | -119* | 7%
CCCn1c(SCC(=O)c2cc(C)n(-c3ccc4c(c3)OCO4)c2C)n[nH]c1=O | 3.5µM* | -28 | -29%
Cn1c(SCC(=O)Nc2sccc2C(N)=O)nnc1-c1ccncc1 | 14%[10 µM] | nt | -2%[9.22 µM]
N#Cc1nc(COc2ccccc2Cl)oc1N1CCCCCC1 | -22%[10 µM] | -122* | 7%
O=C1OCCC1Sc1nnc(-c2ccc(Br)cc2)o1 (configuration not stated) | -31% | 37 | -13%
N#CC(c1ccccn1)(c1ncc(C(F)(F)F)cc1Cl)N1CCOCC1 (configuration not stated) | 13% | -100* | 5%
COc1ccc(/C=N/NC(=O)c2cccc(NC(=O)c3ccccc3)c2)c(C(=O)O)c1OC | -12%[10 µM] | ? | -6%
Cc1nc(C)c(C(=O)C2=C(O)C(=O)N(CCCN(C)C)C2c2ccco2)s1 (configuration not stated) | 3%[0.074 µM] | -81* | 6%
Cn1c(SCc2nc(-c3ccc(Cl)cc3)no2)nnc1-c1cccs1 | 10% | -111* | 28%[9.22 µM]
O=C(COC(=O)c1cnccn1)Nc1ccc(Cl)cc1 | 11%[10 µM] | 6 | -19%
CC/C(O)=C1\C(=O)CCCC1=NCCc1c(C)[nH]c2ccc(C)cc12 | -19%[10 µM] | nt | 10%[9.22 µM]
O=C(CNCC1CCCO1)Nc1ccccc1N1CCOCC1 (configuration not stated) | -1%[10 µM] | -86* | -4%
Cc1ccc(NC(=O)Nc2ccccc2)cc1[N+](=O)[O-] | -16%[10 µM] | ? | 4%
C=C1c2cc3c(cc2NC(=S)N1Cc1ccccc1)OCO3 | -10%[10 µM] | nt | -6%[9.22 µM]

Assay outcomes as filed in PubChem BioAssay.
